Data: PubChem BioAssay
Calls of active or inactive are those of the source.

Legend:
[1] = molecular target: Albumin (Bos taurus) (UniProt P02769); experiment: compounds binding labelled BSA control protein – biochemical, small-molecule microarray, Alexa647 label, 635/667 nm fluorescence, artefact control for SMM control protein annotation, profiling panel (AID 1118); settings: BSA-A647 binding, fluorescence 635 nm, higher = more signal;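 further: score merges 667 nm emission intensity and signal-to-noise per printed compound spot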
[2] = probe aXIP binding to arrayed compounds – biochemical, NeuroSMM set, 635/667 nm fluorescence, primary screen (AID 1119); settings: small-molecule microarray, higher = more signal, called active from +8 up or from −8 down;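 further: probe is the protein aXip251-270 applied at 1 µg/mL to compound-printed slides; binding of probe to printed compounds measured as 667 nm fluorescence plus signal to noise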
[3] = probe aNOTCH3 binding on compound microarray – biochemical, small-molecule microarray, 635/667 nm fluorescence, primary screen (AID 1120); settings: higher = more signal;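 further: probe is a biotin-tagged antibody raised against NOTCH3 rather than NOTCH3 protein; score merges spot fluorescence near 667 nm with spot signal to noise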
[4] = probe aNOTCH2 binding on compound microarray – biochemical, small-molecule microarray, 635/667 nm fluorescence, primary screen (AID 1121); settings: higher = more signal;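 further: score merges feature fluorescence read at 667 nm with its signal to noise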
[5] = molecular target: Carbonic anhydrase 2 (Homo sapiens) (UniProt P00918); experiment: compounds binding carbonic anhydrase 2 – biochemical, small-molecule microarray, Alexa647-labelled CAII, profiling panel (AID 1122); settings: CAII-A647 binding fluorescence, higher = more signal
[6] = COS7 lysate on small-molecule microarray, probe aHis, 635 nm (AID 1123); settings: COS7 cell lysate, fluorescence, higher = more signal;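 further: z-score combines 667nm fluorescence intensity with signal-to-noise per printed compound spot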
[7] = probe aLAP1 signal on lysate-treated microarray – cell lysate, small-molecule microarray, COS7 lysate, primary screen (AID 1124); settings: probe aLAP1, fluorescence, higher = more signal;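 further: lysate comes from COS7 cells expressing LAP1 and is applied at 0.3 µg/mL; score merges spot fluorescence near 667 nm with signal-to-noise over triplicate slides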
[8] = system: Sam68 (KHDRBS1); experiment: compounds binding KHDRBS1 protein – biochemical, small-molecule microarray, 635 nm fluorescence, primary screen (AID 1125); settings: higher = more signal;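 further: score merges 667 nm channel intensity with signal to noise over triplicate slides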
[9] = system: Chordin-like protein 2 (CHRDL2); experiment: compounds binding chordin-like 2 – biochemical, small-molecule microarray, 635 nm fluorescence, primary screen (AID 1126); settings: fluorescence 635 nm, higher = more signal;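 further: printed compound slides probed with Chrdl2 protein at 4 µg/mL for 1 h at 4 C; score merges 667 nm emission intensity with signal to noise over three replicate slides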
[10] = molecular target: Concanavalin-A (Canavalia ensiformis) (UniProt P02866); experiment: compounds binding concanavalin A lectin – biochemical, small-molecule microarray, Alexa647 label, 635 nm, artefact control for SMM control protein annotation, primary screen (AID 1127); settings: ConA-A647 binding fluorescence, higher = more signal;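 further: z combines 667 nm emission intensity with signal-to-noise across three replicate slides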
Sequence of Concanavalin-A (Canavalia ensiformis) (P02866 whole entry, looked up): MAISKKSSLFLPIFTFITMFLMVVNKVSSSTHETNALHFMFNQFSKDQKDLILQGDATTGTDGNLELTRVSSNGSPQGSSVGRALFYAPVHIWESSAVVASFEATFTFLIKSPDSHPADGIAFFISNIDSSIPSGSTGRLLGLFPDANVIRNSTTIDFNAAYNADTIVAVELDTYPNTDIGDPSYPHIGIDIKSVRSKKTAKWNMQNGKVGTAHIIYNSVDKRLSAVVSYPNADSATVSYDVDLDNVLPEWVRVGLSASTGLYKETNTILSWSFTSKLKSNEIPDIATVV

Sequence of Albumin (Bos taurus) (P02769 whole entry, looked up): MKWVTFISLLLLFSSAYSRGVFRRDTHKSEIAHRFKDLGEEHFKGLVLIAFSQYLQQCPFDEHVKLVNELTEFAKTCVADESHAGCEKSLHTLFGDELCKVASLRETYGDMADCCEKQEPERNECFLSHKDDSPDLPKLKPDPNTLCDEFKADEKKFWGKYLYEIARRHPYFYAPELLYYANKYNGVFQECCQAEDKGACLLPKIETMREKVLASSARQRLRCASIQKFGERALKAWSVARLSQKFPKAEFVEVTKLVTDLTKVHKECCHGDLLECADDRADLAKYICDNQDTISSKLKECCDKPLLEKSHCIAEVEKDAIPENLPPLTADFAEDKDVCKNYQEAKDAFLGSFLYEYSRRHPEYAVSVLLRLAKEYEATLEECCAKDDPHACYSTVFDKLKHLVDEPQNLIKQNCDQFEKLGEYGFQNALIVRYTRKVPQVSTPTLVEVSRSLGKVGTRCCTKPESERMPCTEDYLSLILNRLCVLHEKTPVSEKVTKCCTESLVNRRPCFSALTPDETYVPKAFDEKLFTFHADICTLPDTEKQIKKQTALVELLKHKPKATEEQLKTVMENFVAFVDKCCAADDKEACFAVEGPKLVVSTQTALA

| Structure (SMILES) | composite z-score [1] | composite Z-score [2] | composite z-score [3] | composite z-score [4] | composite z-score [5] | composite z-score [6] | composite z-score [7] | composite z-score [8] | composite z-score [9] | composite z-score [10] |
| --- | --- | --- | --- | --- | --- | --- | --- | --- | --- | --- |
| C[C@H]1Cc2c(-c3ccccc3)nc3c(c2CO1)CN(CCOc1ccccc1)CC3 | 0.68 | -0.2 (inactive) | 0.0667 | -0.112 | 0.352 | 0.71 | 0.292 | 1.3 | 0.521 | 0.993 |
| CCCC=C(CCC)[C@@H](NC(=O)c1ccc(-c2ccccc2)cc1)c1ccc(C(=O)OC)cc1 | 0.127 | 0.0503 (inactive) | 0.197 | 0.0382 | 0.185 | 2.41 | -0.075 | 1.26 | -0.955 | 0.724 |
| Cc1ccc(S[C@]2(C(=O)NCC(F)(F)F)CC(=O)N(Cc3ccccc3Cl)[C@@H]2c2ccc(CO)cc2I)cc1 | -0.937 | 0.0162 (inactive) | -0.133 | -0.134 | 0.796 | 1.56 | -0.49 | 0.0712 | -1.04 | -0.275 |
| CCCCC(=C=CC[C@H](O)c1ccccc1OCCO)C[C@H](O)COCc1ccccc1 | 0.355 | 2.26 (inactive) | -0.0362 | -0.147 | 0.669 | 0.0513 | 1.27 | -0.0664 | -0.632 | 0.874 |
| CC(CCC(=O)OC[C@H]1O[C@H](C#Cc2ccccc2)C=C[C@@H]1Oc1ccc(C)cc1)=NOC[C@@H](O)[C@H]1O[C@@H]2OC(C)(C)O[C@@H]2[C@H]1O | -0.326 | -0.404 (inactive) | -0.2 | -0.187 | -0.023 | -0.282 | 0.137 | 0.14 | -0.532 | -0.614 |
| COC(=O)CC=C[C@@H](C)[C@H](OC)c1ccccc1Br | -0.335 | 0.0948 (inactive) | 0.0985 | -0.0684 | -0.0896 | -0.453 | 0.1 | -0.0689 | 0.508 | -0.24 |
| CC(C)OC(=O)C=C1C[C@@H](c2ccc(C#N)cc2)O[C@@H](c2ccc(C#N)cc2)O1 | 0.992 | 0.914 (inactive) | 0.725 | 0.0186 | 0.693 | 3.07 | 0.148 | 1.32 | -0.595 | 1.15 |
| CC=CC1=C(CO)[C@H](O)[C@H]2O[C@H]2[C@H]1O | -0.15 | 0.0448 (inactive) | -0.113 | -0.146 | -0.173 | -0.188 | -0.182 | 0.278 | 1.09 | 0.291 |
| COC(=O)CC=C[C@@H](C)[C@@H](C=NO[C@@H](C)c1cc(-c2c(C)cc(C)cc2C)no1)OC | -0.387 | -0.483 (inactive) | -0.161 | -0.156 | -0.604 | -0.556 | -0.52 | -1.32 | -1.36 | -0.627 |
| CN(C)C(=O)[C@@]1(Cc2ccccc2)N=C(c2ccc(OCCCO)cc2)O[C@H]1c1ccccc1CN=[N+]=[N-] | 0.968 | 1.29 (inactive) | 0.329 | 0.319 | 0.587 | 2.49 | 0.797 | 1.29 | -0.25 | 1.14 |
| COc1cccc([C@H]2Oc3ccc(OC)cc3C(=NOC(C)CN3CCCc4nc(C)c(C)cc43)[C@@H]2O)c1 (stereo not given in full) | -0.605 | 0.904 (inactive) | 0.119 | -0.0527 | 0.431 | 0.298 | 0.532 | 1.14 | 0.414 | -1.16 |
| COCCOC(=O)N1C(=O)[C@@]2(c3cc(C#CC4(O)CCCCCC4)ccc31)[C@H](C(=O)N1CCN(c3ncccn3)CC1)[C@H]1C(=O)O[C@H](c3ccccc3)[C@H](c3ccccc3)N1[C@@H]2c1ccc(OCCO)cc1 | 0.408 | -0.108 (inactive) | 0.178 | -0.112 | 0.375 | 0.714 | 0.857 | 1.3 | 0.659 | 1.18 |
| COc1ccc(O[C@H]2C=C[C@@H](c3ccccc3)O[C@@H]2COC(=O)CCC(C)=NOC[C@@H](C)[C@H](OCc2ccccc2)C(C)C)cc1 | -0.874 | 0.289 (inactive) | -0.155 | -0.157 | -0.608 | -0.52 | -0.212 | -1.03 | -0.522 | -2.04 |
| COC(=O)CC=C[C@@H](C)[C@@H](C=NO[C@H](C)c1cn([C@@H]2COC[C@H]2O)nn1)OC | 0.162 | -0.311 (inactive) | -0.0377 | -0.122 | -0.111 | 0.214 | -0.115 | 0.747 | 0.666 | 0.266 |
| Cc1cc2c(nc1C)CCCN2CC(C)ON=C1[C@H]2CCn3c(=O)n(-c4ccccc4)c(=O)n3[C@H]2[C@H](O)[C@@H]2O[C@H]12 (stereo not given in full) | 0.243 | 0.506 (inactive) | 0.173 | -0.0535 | 0.171 | 0.198 | 0.136 | 1.24 | 0.647 | 0.367 |
| C=CCNC(=O)[C@H]1[C@@H]2C(=O)O[C@@H](c3ccccc3)[C@@H](c3ccccc3)N2[C@@H](c2ccc(O)cc2)[C@]12C(=O)N(C(=O)OCCOC)c1ccc(C#CC3=CCCCC3)cc12 | 0.633 | 0.62 (inactive) | 1.27 | 0.396 | 0.296 | 2.23 | 1.78 | 1.3 | 0.966 | 1.09 |
| O=C1C[C@@H](O)[C@@H](O)[C@@H]2[C@@H]3C(=O)N(Cc4ccc5c(c4)OCO5)C(=O)[C@@H]3CC[C@@H]12 | 0.295 | 0.856 (inactive) | -0.0146 | -0.0938 | 0.229 | 0.0971 | -0.0553 | 0.507 | 0.558 | 0.492 |

| Structure (SMILES) | composite z-score [1] | composite Z-score [2] | composite z-score [3] | composite z-score [4] | composite z-score [5] | composite z-score [6] | composite z-score [7] | composite z-score [8] | composite z-score [9] | composite z-score [10] |
| --- | --- | --- | --- | --- | --- | --- | --- | --- | --- | --- |
| CCCNC(=O)[C@@H]1c2ccccc2C(=O)N(c2ccc(C)cn2)[C@H]1c1ccc(CO)cc1 | 0.206 | -0.207 (inactive) | -0.305 | -0.109 | 0.769 | -0.018 | -0.514 | -0.646 | -0.382 | -0.984 |
| CCc1cc2c(nc1CC)CCN(CCC(C)=NOC(C)CN1CCCc3nc(C)c(C)cc31)C2 (stereo not given) | 0.263 | 1.74 (inactive) | 0.724 | 0.271 | 0.461 | 1.18 | 0.0412 | 1.29 | 0.726 | 0.952 |
| CCN1C(=O)[C@H]2[C@H]3[C@H](O)[C@H](O)CC(=NOCC=C(C)CCC=C(C)C)[C@H]3CC[C@H]2C1=O | -1.33 | -0.768 (inactive) | 0.0876 | -0.182 | 0.578 | 0.41 | 0.714 | 1.3 | 1.3 | -0.0616 |
| C#CCCCON=C1C[C@@H](O)[C@@H](O)[C@@H]2[C@@H]3C(=O)N([C@@H](C)c4ccccc4)C(=O)[C@@H]3CC[C@H]12 | 0.161 | -0.26 (inactive) | 0.0494 | -0.0554 | -0.0339 | -0.0684 | 0.0595 | 0.513 | 0.523 | 0.282 |
| CC(C)=CCCC(C)=CCON=C1[C@H]2CCn3c(=O)n(C)c(=O)n3[C@H]2[C@H](O)[C@@H]2O[C@H]12 | -0.286 | -0.0793 (inactive) | 0.0297 | -0.14 | 0.295 | 0.482 | 0.644 | 1.27 | 0.916 | 0.941 |
| C[C@@H]1C=CCC(=O)OC[C@H](C)C(=O)N2CCC[C@H]2C(=O)OC1 | -0.12 | 0.608 (inactive) | -0.143 | -0.0338 | -0.0527 | -0.0199 | 0.0742 | 1.14 | 1.58 | 0.182 |
| COC(=O)[C@]1(CO)N=C(c2ccc(OCCCO)cc2)O[C@@H]1c1ccccc1N=[N+]=[N-] | -1.02 | 1.73 (inactive) | -0.112 | -0.0629 | 0.771 | 4.01 | 0.758 | 1.29 | 0.94 | 0.545 |
| COC(=O)[C@@H]1CC[C@H](C)[C@@H](c2ccc(C)cc2)N1C(=O)c1ccc(C=NOC[C@@H](O)COCc2ccco2)cc1 | -0.188 | -0.93 (inactive) | -0.0077 | -0.195 | -0.746 | -1.31 | 0.171 | -1.9 | -0.177 | -3.62 |
| O=C1[C@H]2[C@H]3[C@H](O)[C@H](O)CC(=NO[C@@H]4O[C@H](CO)[C@@H](O)[C@H](O)[C@H]4O)[C@H]3CC[C@H]2C(=O)N1Cc1ccc2c(c1)OCO2 | 0.861 | -0.161 (inactive) | -0.0984 | -0.106 | 0.173 | 1.42 | 0.0185 | 0.89 | -0.575 | 0.619 |
| CO[C@H]1COC(=O)CC=C[C@H](C)[C@@H](NS(=O)(=O)c2ccc(C)cc2)COC(=O)CC=C[C@@H]1C | -0.498 | -0.38 (inactive) | -0.0436 | -0.151 | -0.0698 | -0.51 | 0.216 | 0.165 | 0.713 | -0.408 |
| Cn1c(=O)n2n(c1=O)[C@H]1[C@H](O)[C@@H]3O[C@@H]3C(=NOC[C@@H](O)COCc3ccco3)[C@H]1CC2 | 0.125 | -0.383 (inactive) | 0.236 | -0.208 | -0.142 | 0.145 | -0.0856 | 0.373 | 0.535 | 0.59 |
| CCOC(=O)CCN1C(=O)[C@H]2[C@H]3[C@H](O)[C@H](O)CC(=O)[C@H]3CC[C@H]2C1=O | 0.132 | 0.466 (inactive) | 0.0282 | -0.0986 | -0.214 | 0.197 | -0.386 | 0.321 | 0.454 | 0.528 |
| CCOC(=O)NN=C1C[C@@H](O)[C@@H](O)[C@@H]2[C@@H]3C(=O)N(C4CCCCC4)C(=O)[C@@H]3CC[C@@H]12 | 0.272 | -0.288 (inactive) | -0.0598 | -0.0534 | 0.0286 | -0.636 | 1.25 | 0.39 | 0.645 | 0.616 |
| CC(=O)OC[C@H]1O[C@H](C#CCCCc2ccccc2)C=C[C@@H]1OC(C)=O | 0.495 | 0.0117 (inactive) | -0.0647 | -0.0772 | -0.155 | 0.622 | 0.46 | 0.459 | 0.192 | -0.077 |
| COCCOC(=O)N1C(=O)[C@@]2(c3ccccc31)[C@H](C(N)=O)[C@H]1C(=O)O[C@H](c3ccccc3)[C@H](c3ccccc3)N1[C@@H]2c1ccccc1OCCO | 0.834 | 0.839 (inactive) | 0.198 | 0.0959 | 0.749 | 2.02 | 1.06 | 1.3 | 0.522 | 1.15 |
| CCOC(=O)C1=CC[C@H]2C(=O)N(CC)C(=O)[C@@H]12 | 0.343 | 0.806 (inactive) | 0.0242 | -0.0866 | 0.522 | 1.01 | 0.111 | 1.09 | 0.363 | 0.65 |
